Assay results from PubChem BioAssay AID1159580 (chemical genetic matrix, 2015).
Several values for one entry are separate records, joined by “and”; a condition that tells them apart may be missing. Identical values can stand only once. Among all 5,500 compounds or so, about 2,000 (36%) were called active. Another 18% or so got no clear call; they are omitted. Cut-off read from the data, not from the text of the source: active = normalized growth mostly below about 0.91 (no sharp cut-off); inconclusive = no clear call, values can overlap the other calls; inactive = mostly above about 0.92. The list shows a part of the results.

Assay: chemical genetic growth profiling, strain panel (AID 1159580);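 note: tested at 20 µM; growth read once vehicle control cultures reached saturation at 30 °C; 1 = growth at the plate median or of vehicle wells; lower values mean less growth of the strain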
Settings: S. cerevisiae deletion strains, growth OD

Measured: normalized growth

CC(C)[C@@H]1CC[C@@H](C)CC1=O
inactive: locus YAL013W, strain DEP1, active compounds read low 1.01 | locus YAL021C, strain ccr4, active compounds read low 0.945 | locus YAL026C, strain drs2, active compounds read low 1.01 | locus YAL030W, strain snc1, active compounds read low 0.998 | locus YBL061C, strain skt5, active compounds read low 0.993 | locus YBR009C, strain hhf1, active compounds read low 0.981 | locus YBR021W, strain FUR4, active compounds read low 0.98 | locus YBR023C, strain chs3, active compounds read low 0.993 | locus YBR171W, strain sec66, active compounds read low 0.986 | locus YBR229C, strain ROT2, active compounds read low 1.01 | locus YBR231C, strain swc5, active compounds read low 0.988 | locus YBR279W, strain paf1, active compounds read low 0.994 | locus YCL011C, strain gbp2, active compounds read low 0.967 | locus YCL016C, strain dcc1, active compounds read low 0.978 | locus YCL029C, strain bik1, active compounds read low 1.01 | locus YCL061C, strain MRC1, active compounds read low 0.997 | locus YCL069W, strain vba3, active compounds read low 0.99 | locus YCR088W, strain abp1, active compounds read low 0.997 | locus YDL005C, strain med2, active compounds read low 0.998 | locus YDL035C, strain GPR1, active compounds read low 1.02 | locus YDL040C, strain nat1, active compounds read low 1 | locus YDL074C, strain BRE1, active compounds read low 1.02 | locus YDL101C, strain DUN1, active compounds read low 1.02 | locus YDL134C, strain PPH21, active compounds read low 1.02 | locus YDL185W, strain tfp1, active compounds read low 1.01 | locus YDL192W, strain arf1, active compounds read low 1.02 | locus YDR001C, strain nth1, active compounds read low 1.01 | locus YDR069C, strain doa4, active compounds read low 1.01 | locus YDR101C, strain arx1, active compounds read low 1.01 | locus YDR137W, strain rgp1, active compounds read low 1 | locus YDR150W, strain NUM1, active compounds read low 1.02 | locus YDR159W, strain sac3, active compounds read low 0.996 | locus YDR162C, strain NBP2, active compounds read low 1.04 | locus YDR195W, strain ref2 0.976 | locus YDR297W, strain sur2, active compounds read low 0.987 | locus YDR318W, strain mcm21, active compounds read low 0.998 | locus YDR334W, strain swr1, active compounds read low 0.993 | locus YDR335W, strain msn5, active compounds read low 0.987 | locus YDR388W, active compounds read low 1 | locus YDR392W, strain spt3, active compounds read low 0.963 | locus YDR502C, strain sam2, active compounds read low 1.01 | locus YEL003W, strain gim4, active compounds read low 0.995 | locus YEL037C, strain rad23, active compounds read low 0.982 | locus YEL061C, strain CIN8 (second series), active compounds read low 0.989 | locus YEL061C, strain CIN8, active compounds read low 1 | locus YER015W, strain faa2, active compounds read low 0.984 | locus YER016W, strain bim1, active compounds read low 0.991 | locus YER110C, active compounds read low 1.01 | locus YER111C, strain swi4, active compounds read low 1 | locus YER155C, strain BEM2 (second series), active compounds read low 0.99 | locus YER155C, strain BEM2, active compounds read low 0.998 | locus YER167W, strain BCK2, active compounds read low 1.02 | locus YFR010W, strain ubp6, active compounds read low 0.996 | locus YGL078C, strain dbp3, active compounds read low 1 | locus YGL086W, strain mad1, active compounds read low 1.01 | locus YGL167C, strain pmr1, active compounds read low 0.992 | locus YGL173C, strain kem1, active compounds read low 0.999 | locus YGL227W, strain vid30, active compounds read low 1 | locus YGL240W, strain doc1, active compounds read low 1 | locus YGL248W, strain PDE1, active compounds read low 1.02 | locus YGL253W, strain hxk2, active compounds read low 0.992 | locus YGR078C, strain PAC10, active compounds read low 1.02 | locus YGR135W, strain pre9, active compounds read low 1.01 | locus YGR229C, strain SMI1, active compounds read low 1.05 | locus YGR252W, strain gcn5, active compounds read low 1.03 | locus YHR013C, strain ard1, active compounds read low 0.979 | locus YHR027C, strain rpn1, active compounds read low 1 | locus YHR030C, strain SLT2, active compounds read low 1.01 and 0.977 | locus YHR079C, strain IRE1 (second series), active compounds read low 0.995 | locus YHR079C, strain IRE1, active compounds read low 0.976 | locus YHR094C, strain hxt1, active compounds read low 1.02 | locus YHR129C, strain ARP1, active compounds read low 1.01 | locus YHR142W, strain chs7, active compounds read low 0.968 | locus YHR200W, strain rpn10, active compounds read low 1.01 | locus YIL066C, strain RNR3, active compounds read low 1.04 | locus YIL073C, strain SPO22, active compounds read low 1.06 | locus YIL125W, strain kgd1, active compounds read low 1.02 | locus YIR030C, strain dcg1, active compounds read low 1.01 | locus YJL092W, strain hpr5, active compounds read low 0.989 | locus YJL095W, strain BCK1 (second series), active compounds read low 0.978 | locus YJL095W, strain BCK1, active compounds read low 1.06 and 0.982 | locus YJL115W, strain asf1, active compounds read low 0.991 | locus YJL129C, strain trk1, active compounds read low 1.01 | locus YJL134W, strain LCB3, active compounds read low 1.01 | locus YJL154C, strain vps35, active compounds read low 0.989 | locus YJL164C, strain tpk1, active compounds read low 0.961 | locus YJL166W, strain qcr8, active compounds read low 0.995 | locus YJL168C, strain set2, active compounds read low 0.996 | locus YJL187C, strain SWE1 (second series), active compounds read low 1.03 | locus YJL187C, strain SWE1, active compounds read low 0.99 | locus YJR043C, strain POL32, active compounds read low 1.02
